# Laboratory results taken from PubChem BioAssay (NCI).
# This is part of a sample that, as a whole, favours compounds with a hit. Of some 83,000 tested, about 20% had one in any assay.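 Interpretation: 100, growth as untreated; towards 0, rising growth inhibition; 0, no net growth; 0 to -100, cell death. Compounds scoring below 10 were considered active.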 A number with no mark means an inactive call. The source made the active and inactive calls.
# Columns and labels:
# Test in all cases: NCI-60 one-dose screen, 48 h (100 = growth as untreated, 0 = no growth, -100 = all killed)
# Conditions in all cases: 10 µM unless noted
# NCI-H23 lung = tested on: NCI-H23 lung
# NCI-H226 lung = tested on: NCI-H226 lung
# NCI-H322M lung = tested on: NCI-H322M lung
# HOP-62 NSCLC = tested on: HOP-62 NSCLC
# NCI-H460 lung = tested on: NCI-H460 lung
# HOP-92 NSCLC = tested on: HOP-92 NSCLC
# NCI-H522 lung = tested on: NCI-H522 lung
# A549/ATCC NSCLC = tested on: A549/ATCC NSCLC
# 786-0 renal = tested on: 786-0 renal
# COLO 205 colon = tested on: COLO 205 colon
# DU-145 prostate = tested on: DU-145 prostate
# K-562 leukemia = tested on: K-562 leukemia
# MALME-3M melanoma = tested on: MALME-3M melanoma
# MDA-MB-231 breast = tested on: MDA-MB-231 breast
# RXF 393 renal = tested on: RXF 393 renal
# SF-268 CNS = tested on: SF-268 CNS
# SF-295 CNS = tested on: SF-295 CNS
# SF-539 CNS = tested on: SF-539 CNS
# M14 melanoma = tested on: M14 melanoma
# UACC-257 melanoma = tested on: UACC-257 melanoma
SMILES,growth (NCI-H23 lung) [%],growth (NCI-H226 lung) [%],growth (NCI-H322M lung) [%],growth (HOP-62 NSCLC),growth (NCI-H460 lung),growth (HOP-92 NSCLC),growth (NCI-H522 lung),growth (A549/ATCC NSCLC),growth (786-0 renal),growth (COLO 205 colon),growth (DU-145 prostate),growth (K-562 leukemia),growth (MALME-3M melanoma),growth (MDA-MB-231 breast),growth (RXF 393 renal) [%],growth (SF-268 CNS) [%],growth (SF-295 CNS),growth (SF-539 CNS),growth (M14 melanoma),growth (UACC-257 melanoma)
CSCCC(NC(=O)C(Cl)Cl)C(=O)O (stereo unspecified),99,88.5,99.6,77.9%,114%,85.2%,86.8%,80.5%,101%,99.7%,108%,97.8%,114%,99.3%,97.1,99.1,98.1%,96.1%,93.8%,
CC(C)=CCC[C@@H](C)[C@H]1CC[C@@]2(C)C3=C(CC[C@]12C)[C@@]1(C)CC[C@H](O)C(C)(C)[C@@H]1CC3,113,104,122,107%,107%,97.8%,95%,97.7%,101%,110%,126%,91.2%,110%,112%,95.9,117,,101%,108%,121%
NC(=S)N/N=C/c1ccc(OC(=O)COc2ccc(Cl)cc2)cn1,33.5,93.5,42.5,53%,69.7%,66.9%,43.3%,107%,32.5%,84.7%,29.3%,44.1%,45.5%,66.6%,67,27.8,99.2%,,17.9%,78.1%
CCNc1ncnc2[nH]ncc12,114,98.9,96.1,103%,106%,101%,113%,107%,105%,114%,117%,119%,72%,107%,,112,112%,96.2%,,89.2%
O=C(NC1CCCCC1)c1ccc(Cl)cc1,95.7,92.5,98.1,92.8%,101%,95%,96.2%,99.9%,103%,109%,103%,96.5%,106%,113%,,97.1,105%,104%,105%,105%
CC(C)(C)NCCC(O)c1cc(C(F)(F)F)nc2c(C(F)(F)F)cccc12 (stereo unspecified),95.5,75.2,76.2,68.3%,44.4%,40.2%,76.2%,57.5%,80.3%,97.7%,73.6%,64.5%,102%,55.1%,73.3,71,,75.1%,84.6%,90.1%
C1C[S+]2CC[S+]1CC2,97.9,98.3,111,104%,101%,111%,98.5%,98.9%,111%,116%,105%,104%,99.9%,,106,102,99%,108%,101%,94.9%
C[n+]1c(/C=C\C=C\N2CCCCC2)sc2ccccc21,12.1,17.7,17.6,-29.1% (active),0.479% (active),-42.3% (active),-49.3% (active),-13.7% (active),-42.4% (active),-42.7% (active),23.1%,-14.4% (active),-4.48% (active),17.7%,,12.9,-10.3% (active),4.51% (active),0.396% (active),-44% (active)
CCOC(C=O)OCC,99,104,104,99.5%,113%,95.8%,93.1%,97.4%,99.7%,105%,104%,106%,92.6%,,121,98.3,99%,97.8%,106%,96.6%
Cn1c2ccccc2c2nnc(NCCCCO)nc21,84.3,83.9,99.3,81.6%,100%,84.1%,95.3%,92.6%,98.8%,103%,103%,99.7%,98.3%,99.3%,,91.1,113%,92.6%,88%,113%
C=CC1=NC(C)(C)CC(C)O1 (stereo unspecified),114,111,108,110%,104%,105%,97.5%,104%,103%,116%,113%,107%,107%,110%,,109,,97.8%,,95.4%
Clc1cccc(Cl)c1C1CSc2ccccc2N=C1c1ccccc1 (stereo unspecified),75.6,82.7,86.3,84.6%,83.1%,75.4%,63.6%,73.8%,90.6%,102%,59.6%,4.38% (active),110%,70.5%,,73.4,,101%,86.6%,51.4%
CNc1ccccc1C(N)=O,99,103,97.3,95.9%,108%,110%,98.1%,97.4%,101%,115%,107%,108%,97.9%,,98.1,100,95.5%,97.6%,96.2%,98.4%
COc1cc2c(c(OC)c1OC)-c1ccc(SC)c(=O)cc1[C@@H](NC1OC(CO)C(O)C(O)C1O)CC2 (stereo partly specified),29.9,43.4,33,25.9%,3.13% (active),77.9%,-16.8% (active),10.4%,19.8%,-61.5% (active),6.12% (active),4.19% (active),54.6%,7.41% (active),,22.7,-35.8% (active),1.24% (active),11.3%,50.5%
CCN(C(C)=O)c1ccc([N+](=O)[O-])cc1,101,99.3,103,95.4%,104%,98.7%,104%,91.8%,102%,110%,110%,107%,101%,,106,103,108%,109%,113%,94.9%
Nc1nnc2cc(F)ccc2n1,90.6,96.3,106,101%,107%,85.2%,99.8%,113%,105%,134%,102%,97.2%,107%,102%,,99.6,,107%,99.3%,110%
O=S(=O)(c1ccc(NC(=S)NCc2cccnc2)cc1)N1CCCCC1,87,86.7,91.4,83.1%,63%,86.2%,19.1%,65.2%,93.8%,63%,46.9%,33%,90.3%,95.1%,,72.6,,31.9%,39.7%,101%
CC(C)(N)CO[C@H]1C[C@H]2CC[C@@]1(C)C2(C)C,94.7,88.5,96.5,106%,97.8%,89.2%,92.4%,96.8%,97.6%,109%,102%,123%,97.1%,,87.6,91.5,97.7%,99.4%,90%,97.1%
